This passage reports growth results from PubChem BioAssay (NCI).

Some test systems named below: SR leukemia; RPMI-8226 leukemia; OVCAR-8 ovarian; OVCAR-5 ovarian; OVCAR-4 ovarian; SK-OV-3 ovarian; IGROV1 ovarian; OVCAR-3 ovarian; HS 578T breast; NCI/ADR-RES ovarian.
What all share (assay): NCI-60 one-dose screen, 48 h (100 = growth as untreated, 0 = no growth, -100 = all killed)
Holding throughout (settings): 10 µM unless noted

Several values for one entry are separate records, joined by “and”; a condition that tells them apart may be missing. Equal values may be shown once. About 83,000 compounds went through this panel and 20% of them were active in at least one assay; those are over-represented in the sample as a whole.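 The test compound was applied at a single concentration to cells in 96-well plates for 48 hours, and percent growth was recorded.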 Activity calls are given as the source filed them. How the source made its calls: active means growth percent below 10; inactive means the rest.

For the compound `Cc1ccccc1SSc1ccccc1C`, the growth in the assay on SR leukemia was 65.4% (inactive); in the assay with RPMI-8226 leukemia it was 98.5% (inactive); with OVCAR-8 ovarian, 84.1% (inactive); with OVCAR-5 ovarian it was 75.5% (inactive); in the assay with OVCAR-4 ovarian, 94.5% (inactive); with SK-OV-3 ovarian, 96.9% (inactive). Besides, the growth was 84.6% (inactive) with IGROV1 ovarian, 120% (inactive) in the assay with OVCAR-3 ovarian, 97.7% (inactive) in the assay on HS 578T breast and 86.4% (inactive) in the assay on NCI/ADR-RES ovarian.
For `COc1ccccc1/C=C1\COc2ccc(O)c(O)c2C1=O`, the growth is 8.02% (active) in the assay with SR leukemia; -19.3% (active) in the assay on RPMI-8226 leukemia; 9.04% (active) in the assay on OVCAR-8 ovarian; 28.3% (inactive) with OVCAR-5 ovarian; 28.1% (inactive) with OVCAR-4 ovarian; 60.3% (inactive) in the assay on SK-OV-3 ovarian. Also, the growth in the assay on IGROV1 ovarian was 6.74% (active); in the assay with OVCAR-3 ovarian it was -11.8% (active); in the assay with HS 578T breast, 10.4% (inactive); with NCI/ADR-RES ovarian, 3.53% (active).
Take `Cc1nc2sc(C(=O)Nc3cccc4ncccc34)c(N)c2cc1C(C)O` (stereo not given): the growth was 22.4% (inactive) with SR leukemia; 75.8% (inactive) in the assay on RPMI-8226 leukemia; 86.6% (inactive) in the assay with OVCAR-8 ovarian; 96.5% (inactive) in the assay on OVCAR-5 ovarian; 91.3% (inactive) in the assay on OVCAR-4 ovarian; 69.9% (inactive) in the assay on SK-OV-3 ovarian. Moreover, the growth was 74.4% (inactive) in the assay with IGROV1 ovarian, 54.6% (inactive) with OVCAR-3 ovarian, 63.6% (inactive) with HS 578T breast and 88% (inactive) in the assay on NCI/ADR-RES ovarian.
Regarding `CCCCCCCCN(CCCCCCCC)CC(O)c1cc(Cl)ccc1OC` (stereo not given), the growth was 14.5% (inactive) with SR leukemia; 41.5% (inactive) with RPMI-8226 leukemia; 87.9% (inactive) in the assay with OVCAR-8 ovarian; 72.6% (inactive) with OVCAR-5 ovarian; 66.9% (inactive) in the assay on OVCAR-4 ovarian; 78.1% (inactive) in the assay on SK-OV-3 ovarian. Moreover, the growth in the assay on IGROV1 ovarian is 84.9% (inactive); in the assay on OVCAR-3 ovarian it was 91.9% (inactive); with HS 578T breast, 69.1% (inactive); in the assay with NCI/ADR-RES ovarian, 82.6% (inactive).
For the compound `NS(=O)(=O)OCC1OC(n2cnc3cncnc32)C(O)C1O` (stereo not given), the growth in the assay on SR leukemia is 2.84% [0.1 µM] (active) and 3.32% [0.1 µM] (active); in the assay on RPMI-8226 leukemia it was 25.1% [0.1 µM] (inactive); with OVCAR-8 ovarian it was 1.63% [0.1 µM] (active) and 1.09% [0.1 µM] (active); in the assay on OVCAR-5 ovarian, 24.4% [0.1 µM] (inactive) and 6.91% [0.1 µM] (active); in the assay on OVCAR-4 ovarian it was 14.6% [0.1 µM] (inactive) and 11.4% [0.1 µM] (inactive); with SK-OV-3 ovarian, 18.5% [0.1 µM] (inactive) and 21.6% [0.1 µM] (inactive). Besides, the growth in the assay with IGROV1 ovarian was 18% [0.1 µM] (inactive) and 48.5% [0.1 µM] (inactive); in the assay with OVCAR-3 ovarian, 38.6% [0.1 µM] (inactive) and 28.1% [0.1 µM] (inactive); in the assay with HS 578T breast, 55.8% [0.1 µM] (inactive); in the assay on NCI/ADR-RES ovarian it was -5.79% [0.1 µM] (active) and 4.02% [0.1 µM] (active).
As to `CC1(Cc2ccccc2)CC2=C(C(=O)O1)C(c1ccccc1)NC(=O)N2` (stereo not given), the growth with SR leukemia was 76.6% (inactive); in the assay on RPMI-8226 leukemia, 94% (inactive); in the assay on OVCAR-8 ovarian it was 104% (inactive); with OVCAR-5 ovarian, 81.2% (inactive); with OVCAR-4 ovarian it was 108% (inactive); with SK-OV-3 ovarian, 98.8% (inactive). In addition, the growth is 118% (inactive) in the assay on IGROV1 ovarian, 109% (inactive) in the assay on OVCAR-3 ovarian, 109% (inactive) in the assay with HS 578T breast and 106% (inactive) in the assay on NCI/ADR-RES ovarian.
As to `Cc1ccc(Nc2nc(-c3cc(O)c(C)c(C)c3O)cs2)cc1`, the growth in the assay with SR leukemia is 70.3% (inactive); with RPMI-8226 leukemia, 77.5% (inactive); in the assay with OVCAR-8 ovarian it was 84.1% (inactive); in the assay with OVCAR-5 ovarian, 109% (inactive); with OVCAR-4 ovarian it was 105% (inactive); with SK-OV-3 ovarian it was 105% (inactive). Also, the growth is 92.9% (inactive) in the assay on IGROV1 ovarian, 104% (inactive) in the assay on OVCAR-3 ovarian, 97.9% (inactive) in the assay with HS 578T breast and 73% (inactive) in the assay with NCI/ADR-RES ovarian.
Turning to `CC[C@H](C)[C@H](NC(=O)[C@@H](N)CCC(N)=O)C(=O)N[C@@H](Cc1ccc(O)cc1)C(=O)N[C@@H](CCCCN)C(=O)N[C@@H](CCCCN)C(=O)N[C@@H](Cc1ccc(O)cc1)C(=O)N[C@@H](CCCNC(=N)N)C(=O)N[C@H](C(=O)N[C@@H](Cc1c[nH]c2ccccc12)C(=O)N[C@@H](Cc1ccc(O)cc1)C(=O)N[C@@H](CCCNC(=N)N)C(=O)N[C@@H](CCCCN)C(=O)N[C@@H](C)C(=O)N[C@@H](Cc1c[nH]c2ccccc12)C(=O)N[C@@H](CCCCN)C(=O)N[C@H](C(=O)N[C@@H](CC(C)C)C(=O)NCC(=O)N[C@@H](CCCCN)C(=O)N[C@H](C(N)=O)C(C)C)C(C)C)[C@@H](C)O`, the growth in the assay on SR leukemia was 37.8% (inactive); in the assay with RPMI-8226 leukemia it was 17.9% (inactive); with OVCAR-8 ovarian, 13% (inactive); in the assay on OVCAR-5 ovarian, 56.6% (inactive); in the assay with OVCAR-4 ovarian it was 73.5% (inactive); with SK-OV-3 ovarian, 42.8% (inactive). In addition, the growth is -33.4% (active) with IGROV1 ovarian, -1.52% (active) in the assay with OVCAR-3 ovarian, -13% (active) with HS 578T breast and -2.5% (active) with NCI/ADR-RES ovarian.
On to `CCOC(=O)c1c(-c2ccc(OC)cc2)c(C#N)c2c(C#N)c(N)nn2c1N`, for which the growth is 0.886% (active) in the assay with SR leukemia; 13.8% (inactive) in the assay with RPMI-8226 leukemia; 43.9% (inactive) in the assay with OVCAR-8 ovarian; 70.1% (inactive) in the assay on OVCAR-5 ovarian; 68.1% (inactive) with OVCAR-4 ovarian; 45.8% (inactive) with SK-OV-3 ovarian. Also, the growth with IGROV1 ovarian is 24.6% (inactive); in the assay with OVCAR-3 ovarian it was 5.29% (active); with HS 578T breast, 27.7% (inactive); with NCI/ADR-RES ovarian, 17.8% (inactive).
As to `c1ccc(-c2cc(-c3cc(-c4ccccc4)on3)no2)cc1`, the growth in the assay on SR leukemia was 61.6% (inactive); with RPMI-8226 leukemia it was 88.1% (inactive); in the assay with OVCAR-8 ovarian, 74.6% (inactive); in the assay with OVCAR-5 ovarian, 77.1% (inactive); in the assay with OVCAR-4 ovarian, 96.7% (inactive); in the assay on SK-OV-3 ovarian, 109% (inactive). Further, the growth is 63.6% (inactive) in the assay on IGROV1 ovarian, 127% (inactive) in the assay on OVCAR-3 ovarian, 116% (inactive) in the assay with HS 578T breast and 69.7% (inactive) in the assay with NCI/ADR-RES ovarian.
For the compound `O=C(CCl)N(O)c1ccc(/C=C/c2ccccc2)cc1`, the growth in the assay on SR leukemia was 11% (inactive); in the assay on RPMI-8226 leukemia, 72.7% (inactive) and 65.9% (inactive); in the assay with OVCAR-8 ovarian, 63.1% (inactive) and 89.3% (inactive); in the assay with OVCAR-5 ovarian, 109% (inactive) and 119% (inactive); in the assay with OVCAR-4 ovarian, 103% (inactive) and 94.9% (inactive); in the assay with SK-OV-3 ovarian, 101% (inactive) and 105% (inactive). Also, the growth was 70.9% (inactive) and 61.9% (inactive) in the assay on IGROV1 ovarian; 98.7% (inactive) and 81.9% (inactive) in the assay with OVCAR-3 ovarian; 107% (inactive) and 111% (inactive) in the assay with HS 578T breast; 86.3% (inactive) and 89.1% (inactive) with NCI/ADR-RES ovarian.
